Screening results: PubChem, National Center for Advancing Translational Sciences (NCATS)
Only some compounds are listed: those with a hit (about 7.7% of all), similar ones and a draw of the others.
RE007 growth inh: qHTS Assay for Inhibitors of the HIV-1 protein Vpr; S. pombe RE007 Vpr strain, BacTiter-Glo ATP luminescence, 24 h; Potency, µM (titrated, usually from 92.2 µM), for the others: top-dose activity change, negative = less growth, hits mostly inhibitors; actives 0.21% (n = 360,000); AID 651644, 2012; active = well fitted falling curve with a large enough effect; inconclusive = small, poorly fitted or top-dose-only effect; inactive = no such curve, though single readings can be large or run the other way; note: potency is the fitted concentration of half-maximal effect; nearly all actives have a fitted effect of over 50% in size
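Fission yeast RE007 carrying one integrated HIV-1 vpr copy, seeded at OD 0.01 in PMG+AL medium with 23 nL pinned compound. Grown 24 h at 30 degrees; viability read by BacTiter-Glo luminescence after 5 min.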
Sm TGR inh: qHTS Assay for the Inhibitors of Schistosoma Mansoni Peroxiredoxins. Schistosoma mansoni thioredoxin glutathione reductase (TGR), Q962Y6. purified TGR, DTNB reduction, TNB absorbance 405 nm. Potency, µM (highest dose often 114 µM), inactives show at the top dose activity change, negative = inhibition, usual class: inhibitors. actives 3% (n = 360,000). AID 485364, 2010; note: potency is the fitted concentration of half-maximal effect; nearly all actives have a fitted effect of over 60% in size
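TGR 20 nM + NADPH 100 uM (dispensed conc.), cpd preinc 15 min RT; start with NADPH (500 uM addition) then DTNB (15 mM addition). Kinetic TNB absorbance, 405 nm filter. Four-parameter Hill fit across titration.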
Giardia FBPA inh: qHTS Assay for Inhibitors of Fructose-1,6-bisphosphate Aldolase from Giardia Lamblia; actives 0.71% (n = 290,000); purified Giardia FBPA; A8B2U2; Potency, µM (series often up to 59.6 µM), for the others: top-dose activity, negative = inhibition, hits mostly inhibitors; AID 2451, 2010; note: potency is the fitted concentration of half-maximal effect; nearly all actives have a fitted effect of over 55% in size
Target sequence (A8B2U2 whole entry, looked up): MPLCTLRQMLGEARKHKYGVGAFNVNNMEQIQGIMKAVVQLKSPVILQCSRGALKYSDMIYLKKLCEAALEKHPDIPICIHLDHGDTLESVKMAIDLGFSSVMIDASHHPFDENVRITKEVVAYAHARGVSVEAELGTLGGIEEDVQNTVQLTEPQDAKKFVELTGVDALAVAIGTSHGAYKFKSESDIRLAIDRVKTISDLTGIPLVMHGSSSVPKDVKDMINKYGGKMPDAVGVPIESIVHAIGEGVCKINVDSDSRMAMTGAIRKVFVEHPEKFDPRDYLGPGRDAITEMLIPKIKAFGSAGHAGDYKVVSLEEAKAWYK
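Giardia FBPA (40 nM reagent) was preincubated 10 min at RT with compound (up to 57.5 uM final), then substrate plus GAPDH/TPI/NAD/arsenate coupling system with diaphorase/resazurin was added; resorufin fluorescence (525/598 nm) was read after 20 min.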
Tb PYK inh: qHTS of Trypanosoma Brucei Inhibitors; actives 0.12% (n = 410,000); TbPYK enzyme, Kinase-Glo Plus ATP luminescence, 45 min; pyruvate kinase (Trypanosoma brucei), Q57TT1; Potency, µM (highest dose often 76.8 µM), without a hit: at the top dose activity, negative = inhibition, actives largely listed as inhibitors; note: potency is the fitted concentration of half-maximal effect; nearly all actives have a fitted effect of over 50% in size
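Luminescent Kinase-Glo Plus end-point after 45 min room-temperature reaction of T. brucei pyruvate kinase started with 130 uM ADP (final). Buffer TEA 50 mM pH 7.2 with KCl, MgCl2, BSA, Tween-20; titration-based qHTS with fitted concentration-effect curves.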
HCMV antiviral: qHTS Assay for inhibitors of the human cytomegalovirus (HCMV); HFF cells, HCMV-luciferase reporter, 72 h; active compounds read low; activity change, negative = inhibition, % at 57.5 µM; actives 4.5% (n = 410,000); in the data active = activity change below about -60%; inconclusive = no clear call, values can overlap the other calls; inactive = above about -39%
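Inhibition of viral replication was scored as loss of reporter luminescence in HFFs infected with HCMV-luciferase (MOI 1 PFU/cell) for 72 h; compounds tested at 2 doses, normalized to buffer and Salinomycin controls.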
FMDV inh: High Throughput Screening for Foot and Mouth Disease Virus Antivirals; FMDV antiviral cell-based qHTS; Potency, µM (top dose mostly 57.9 µM), without a hit: top-dose activity change, negative = inhibition, actives largely listed as inhibitors; actives 1.2% (n = 410,000); AID 1159524, 2015; calls by dose curve; tested in HEK293T cells; note: read-out not given here; potency is the fitted concentration of half-maximal effect; nearly all actives have a fitted effect of over 45% in size
Active calls of the source: *; ? = inconclusive; · = not tested or not shown; [ ] = dose if it differs, or a comment. Unless noted, calls come from the whole dose curve; as a rule, active = well fitted curve in the direction sought with a large enough effect; inconclusive = small, poorly fitted or top-dose-only effect, or another doubt; inactive = no such curve, though single readings can be large; an effect the other way counts as inactive or inconclusive. % is set by controls: 0 for no effect and ±100 for the full control effect.

SMILES | RE007 growth inh | Sm TGR inh | Giardia FBPA inh | Tb PYK inh | HCMV antiviral | FMDV inh
CCn1c(=O)c(C(=O)CN2CCCc3ccccc32)c(N)n(Cc2ccccc2)c1=O | 5% | -23% | -26% | -2% | -88* | 39%
COc1ccc(C)cc1NC(=O)C1COc2ccccc2C1 (stereo not given) | · | 5% | · | -9% | -16 | -28%
Cc1nn(-c2ccccc2)c(N2CCCC2)c1/C=N/NC(=O)c1cc2ccccc2cc1O | -7% | 6% | 3% | -14% | 2 | 40µM*
CCCC(=O)N(c1ccc2oc3c(c2c1)CCCC3)S(=O)(=O)c1cc(C)ccc1C | · | 7% | · | 4% | 3 | 0%
CCC/C=C1/CCCOC(C(=O)NCCOC)(C(F)(F)F)C1 (stereo not given) | · | · | 5% | · | · | ·
CC(=O)C1=C(O)C(=O)N(CCc2c[nH]c3ccccc23)C1c1ccco1 (stereo not given) | -1% | 40µM* | -1% | 3% | -14 | -17%
O=C(/C=C\N1CCOCC1)c1ccc(Br)cc1 | -28% | 16µM* | -5% | 6% | 16 | 64%
CCN(c1ccccc1)S(=O)(=O)c1ccc(OC)c(NC(=O)c2c(C)noc2C)c1 | -1% | -1% | · | -13% | 36 | 6%
O=C(c1cc(-c2ccccc2)nc2ccccc12)N1CCCc2ccccc21 | 21% | 0% | 1% | -1% | -63* | -7%
O=C1c2[nH]nc(-c3ccc(Br)cc3)c2C(c2cccc(O)c2)N1c1ccc(Cl)cc1 (stereo not given) | · | 0% | · | 1% | -105* | ?
COC1=C2C[C@@H](C)C[C@H](OC)[C@H](O)[C@@H](C)/C=C(\C)[C@H](OC(N)=O)[C@@H](OC)/C=C\C=C(/C)C(=O)NC(=CC1=O)C2=O | · | · | 3.5µM* | · | · | ·
CC1CC(Nc2ccccc2)c2ccccc2N1C(=O)c1ccccc1F (stereo not given) | 0% | 3% | -1% | 2% | -67* | ?
Cc1ccc2nc(C)cc(C(=O)OCC(=O)Nc3cccnc3Cl)c2c1 | 18% | 1% | 3% | 4% | -76* | -17%
COc1cc(C)nc(-c2csc(C)n2)n1 | 2% | 0% | -19% | 0% | -86* | -1%
CCN(CC)CC(=O)Nc1c(C)cccc1C | -1%[18.4 µM] | · | 12% | -2% | -31 | -14%
CCCCN(C)S(=O)(=O)c1ccc(C(=O)Nc2nnc(CSC)o2)cc1 | 58% | -29% | ? | 3% | ? | -8%
NNc1ncnc2scc(-c3ccc(Cl)cc3)c12 | 5% | 0% | -10% | 5% | -99* | ?
Cc1ccc(-c2cn(CCN)c(=O)cn2)cc1 | · | · | · | · | 11 | ·
CCCOc1ccc(N2C(=O)CC(SCCN)C2=O)cc1 (stereo not given) | 7.9µM* | 35µM* | -19% | -14% | 148 | 21%
COc1cc(CN(C(=O)c2oc3ccccc3c2C)C2CCS(=O)(=O)C2)cc(OC)c1OC (stereo not given) | · | 11% | · | 0% | 6 | -14%
Cc1cc(C)n(-c2nc3cc(Cl)c(Cl)cc3nc2Nc2c(C)cccc2C)n1 | · | -2% | · | 3% | 22 | -6%
COC(=O)C1=C(C)NC(=S)NC1c1ccc(N(CCCl)CCCl)cc1Cl (stereo not given) | 0% | · | · | -29% | ? | ?
C=Cc1c(C)c2cc3nc(cc4[nH]c(cc5nc(cc1[nH]2)C(C)=C5CCC(=O)O)c(CCC(=O)OC)c4C)[C@@]1(C)C3=CC=C(C(=O)OC)[C@H]1C(=O)OC (tested in a mixture with another compound) | · | · | -27%[21.7 µM] | -3% | · | ·
COCCCNC(=O)C[C@H]1C[C@@]2(C(=O)OC)C(=C[C@H](C3CCCC3)O[C@@H]2C)N(Cc2ccccc2)C1=O | · | · | · | · | -18 | ·
O=S1(=O)C=C(Sc2nnc(-c3ccccc3)o2)c2ccccc21 | 10µM* | 0.5µM* | -4% | ? | · | 10µM*
